We go through seven compounds from PubChem BioAssay (Tox21).

The nature of test [1]: qHTS assay to identify small molecule agonists of the sonic hedgehog signaling (Shh) pathway (AID 1259368).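 Further: NIH/3T3-derived 3T3Gli1-Luc cells carrying a stable Gli1-driven firefly luciferase reporter; series mostly up to about 92 µM; nearly all actives have a fitted effect of over 15% in size.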 The method, boiled down:
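Hedgehog pathway agonism scored by increased firefly luciferase luminescence in 3T3Gli1-Luc cells treated 24 hr at 37 C; detection used a 30 min room-temperature reagent incubation.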

The nature of test [2]: qHTS assay to identify small molecule antagonists of the sonic hedgehog signaling (Shh) pathway (AID 1259369). Further: nearly all actives have a fitted effect of over 45% in size. Further: potency means the concentration at half of the fitted maximal effect. Summed up: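 NIH/3T3 stable Gli1-Luc clone, 2,000 cells/well, 4hr settle; cpd + conditioned medium 24hr; Luc reagent 30min RT; luminescence.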
Test [3] addresses Estrogen receptor beta (Homo sapiens) (UniProt Q92731). As to the kind of experiment: qHTS assay to identify small molecule agonists of the estrogen receptor beta (ER-beta) signaling pathway (AID 1259377; active means well fitted activation curve with a large enough effect in the signal ratio in the repeat runs, not every such curve was filed as active; the % refers to the signal ratio). Summed up:
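Beta-lactamase reporter readout: fluorescence of LiveBLAzer B/G FRET substrate after 2 h at room temperature, following 16 h compound treatment of ER-beta-UAS-bla HEK293T cells at 37C in 2% charcoal-stripped FBS medium.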

Test [4] can be described thus: qHTS assay to identify small molecule agonists of the androgen receptor (AR) signaling pathway in the presence of an antagonist - cell viability counter screen (AID 1259379; active means well fitted curve in the direction sought with a large enough effect in the repeat runs; an effect the other way counts as inactive or inconclusive;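 further: MDA-kb2 human breast cancer cells carrying an MMTV luciferase reporter; series mostly up to about 92 µM; nearly all actives have a fitted effect of over 25% in size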). The method, boiled down: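 MDA-kb2 viability measured by CellTiter-Fluor fluorescence in the same wells as the luciferase signal; nilutamide 3.0uM final; 15-point compound titration; 16 hr at 37C.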

Test [5] can be described thus: qHTS assay to identify small molecule agonists of the estrogen receptor beta (ER-beta) signaling pathway - cell viability counter screen (AID 1259380; active means well fitted curve in the direction sought with a large enough effect in the repeat runs; an effect the other way counts as inactive or inconclusive; further: nearly all actives have a fitted effect of over 30% in size). The method, boiled down: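 Measured: luminescence from CellTiter-Glo after 30 min at room temperature, added to wells already read for the LiveBLAzer FRET reporter (2 hr substrate); ER-beta-UAS-bla HEK293T cells had 16 hr compound treatment at 37C, 5% CO2.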

The nature of test [6]: qHTS assay to identify small molecule antagonists of the estrogen receptor beta (ER-beta) signaling pathway - cell viability counter screen (AID 1259382; active means well fitted curve in the direction sought with a large enough effect in the repeat runs; an effect the other way counts as inactive or inconclusive; further: series mostly up to about 92 µM; nearly all actives have a fitted effect of over 55% in size). The method, boiled down: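 Readout: luminescence, CellTiter-Glo, same wells as bla assay. System: ER-beta-UAS-bla GripTite HEK293T, 2% charcoal-stripped FBS. Exposure: compounds plus 1nM 17-beta-estradiol, 16 hr, 37C.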

The target in test [7] is Estrogen receptor (Homo sapiens) (UniProt P03372). As to the kind of experiment: qHTS assay to identify small molecule agonists of the estrogen receptor alpha (ER-alpha) signaling pathway in the presence of an antagonist (AID 1259383). Further: top concentration of the series differs between compounds; nearly all actives have a fitted effect of over 15% in size. Summed up:
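Quantitative HTS confirmation: compounds titrated at 15 concentrations onto estrogen-deprived VM7Luc4E2 cells carrying a four-ERE luciferase construct, with ICI-182,780 present at 10.0nM final. Signal is luminescence after 22hr exposure.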

A short description of test [8]: qHTS assay to identify small molecule agonists or antagonists of the thyroid stimulating hormone receptor (TSHR) signaling pathway - wild type cell line counter screen (AID 1259384). Summed up:
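Wild-type Hek293 cells, 800/well, 18 h at 37C, then compound with Ro20-1724 for 30 min RT. cAMP by HTRF (cAMP-d2/anti-cAMP cryptate), 1 h RT, fluorescence read. 15 concentrations, triplicates.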

In test [9] the target is Thyrotropin receptor (Homo sapiens) (UniProt P16473). As to the kind of experiment: qHTS assay to identify small molecule antagonists of the thyroid stimulating hormone receptor (TSHR) signaling pathway (AID 1259385). Further: nearly all actives have a fitted effect of over 20% in size. Summed up: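 TSHR-HEK293 cells (800/well) plated 18 h, then compounds with Ro20-1724 and TSH at 1.5 ng/mL final, 30 min at room temperature. cAMP quantified by HTRF (cAMP-d2/anti-cAMP-cryptate, 1 h); 15 concentrations in triplicate.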

The nature of test [10]: qHTS assay to identify small molecule agonists of the estrogen receptor alpha (ER-alpha) signaling pathway in the presence of an antagonist - cell viability counter screen (AID 1259386; active means well fitted curve in the direction sought with a large enough effect in the repeat runs; an effect the other way counts as inactive or inconclusive;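 further: series mostly up to about 92 µM; cells exposed to compounds for 22 h at 37 °C before the viability read; nearly all actives have a fitted effect of over 30% in size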). Summed up:
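The test measures whether compounds kill ER-alpha reporter cells (VM7Luc4E2) under antagonist co-treatment (ICI-182,780, 10.0nM). Fluorescence from CellTiter-Fluor is read after a 22hr exposure.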

Test [11] has as its target Progesterone receptor (Homo sapiens) (UniProt P06401). The test is described as follows: qHTS assay to identify small molecule agonists of the progesterone receptor (PR) signaling pathway (AID 1346784). Further: nearly all actives have a fitted effect of over 30% in size. The method, boiled down:
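HEK 293T PR-UAS-bla reporter cells, 2% charcoal-stripped FBS; 6 hr settle at 37C/5% CO2, compound (DMSO) 16 hr, LiveBLAzer B/G FRET substrate 2 hr RT, fluorescence intensity read.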

The target is the same in test [12]. The test is described as follows: qHTS assay to identify small molecule antagonists of the progesterone receptor (PR) signaling pathway (AID 1346795; active means well fitted inhibition curve with a large enough effect in the signal ratio in the repeat runs, not every such curve was filed as active; the % refers to the signal ratio; further: potency means the concentration at half of the fitted maximal effect). The method, boiled down: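 Beta-lactamase reporter, HEK293T PR-UAS-bla line; 2% charcoal-stripped FBS; 6 hr pre-incubation, 37C/5% CO2. Compound + R5020 1 nM final, 16 hr. LiveBLAzer B/G FRET substrate, 2 hr RT; fluorescence intensity read.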

Test [13] is described as follows: qHTS assay to identify small molecule antagonists of the TGF-beta/Smad signaling pathway - cell viability counter screen (AID 1346824; active means well fitted curve in the direction sought with a large enough effect in the repeat runs; an effect the other way counts as inactive or inconclusive; further: nearly all actives have a fitted effect of over 50% in size). The method, boiled down: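 SBE-bla HEK 293T cells, incubated overnight, then compound plus 0.25 ng/mL TGF-beta1 (stock added) for 5 hr at 37 C. Viability was read in the same wells by CellTiter-Glo luminescence after 30 min at room temperature.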

Test [14] in a line: qHTS assay to identify small molecule agonists of the TGF-beta/Smad signaling pathway - cell viability counter screen (AID 1346829; active means well fitted curve in the direction sought with a large enough effect in the repeat runs; an effect the other way counts as inactive or inconclusive; further: top concentration of the series differs between compounds; nearly all actives have a fitted effect of over 45% in size). Summed up: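 HEK 293T SBE-bla line, 5 hr compound exposure at 37 C, multiplexed CellTiter-Glo viability read by luminescence.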
Test [15] in a line: qHTS assay to identify small molecule agonists of the TGF-beta/Smad signaling pathway (AID 1346859; active means well fitted activation curve with a large enough effect in the signal ratio in the repeat runs, not every such curve was filed as active; the % refers to the signal ratio; further: series mostly up to about 77 µM). Summed up: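 Read-out: fluorescence at 460 and 530 nm (405 nm excitation) after a 2 hr room-temperature incubation with beta-lactamase FRET substrate. SBE-bla HEK 293T cells had been treated with test compounds for 5 hr at 37 C.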
Test [16] has as its target Thyrotropin-releasing hormone receptor (Homo sapiens) (UniProt P34981). As to the kind of experiment: qHTS assay to identify small molecule antagonists of the thyrotropin-releasing hormone receptor (TRHR) signaling pathway (AID 1346877; active means well fitted inhibition curve with a large enough effect in the repeat runs, not every such curve was filed as active; further: series mostly up to about 51 µM). Summed up: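 Overnight-plated (18 h, 37 °C) HEK293 cells expressing TRHR were dye-loaded 2 h, treated with compound, then stimulated with TRH at 1 nM final. Fluorescence intensity was captured every second for 3 min.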

Test [17] deals with Estrogen receptor beta (Homo sapiens) (UniProt Q92731). As to the kind of experiment: qHTS assay to identify small molecule antagonists of the estrogen receptor beta (ER-beta) signaling pathway (AID 1259378; active means well fitted inhibition curve with a large enough effect in the signal ratio in the repeat runs, not every such curve was filed as active; the % refers to the signal ratio). The method, boiled down:
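ER-beta-UAS-bla HEK293T cells in 2% charcoal-stripped FBS medium treated with compound plus 1nM final 17-beta-estradiol for 16 hr at 37C. Beta-lactamase reporter read by FRET substrate fluorescence after 2 hours at room temperature.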

The nature of test [18]: qHTS assay to identify small molecule antagonists of the progesterone receptor (PR) signaling pathway - cell viability counter screen (AID 1346798; active means well fitted curve in the direction sought with a large enough effect in the repeat runs; an effect the other way counts as inactive or inconclusive; further: series mostly up to about 92 µM; nearly all actives have a fitted effect of over 50% in size). Summed up: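 Luminescence readout (CellTiter-Glo, 30 min, RT) of viability in PR-UAS-bla HEK293T cells exposed to compound and R5020 agonist for 16 hr at 37C, 5% CO2; run in the same wells as the beta-lactamase reporter read.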

Test [19] can be described thus: qHTS assay to identify small molecule agonists of the progesterone receptor (PR) signaling pathway - cell viability counter screen (AID 1346799). Further: nearly all actives have a fitted effect of over 45% in size. Summed up:
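HEK293T PR-UAS-bla, 3,000 cells/well, 2% charcoal-stripped FBS; 6 h settle, compound 16 h at 37C/5% CO2; LiveBLAzer 2 h RT, then CellTiter-Glo 30 min RT, luminescence read.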

Test [20] concerns the target Androgen receptor (Homo sapiens) (UniProt P10275). The test is described as follows: qHTS assay to identify small molecule agonists of the androgen receptor (AR) signaling pathway in the presence of an antagonist (AID 1259381). Further: nearly all actives have a fitted effect of over 15% in size. Summed up: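 Luminescent ONE-Glo read, 30min at room temperature, follows 16hr compound exposure (15 concentrations) of MDA-kb2 cells at 37C, 0% CO2, with nilutamide added at 3.0uM final.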

Several values for one entry are separate records, joined by “and”; a condition that tells them apart may be missing. Identical values can stand only once. Records with an inconclusive call do not appear. Activity calls are given as the source filed them. Unless noted, the call rests on the fitted dose curve.

Sequence of Estrogen receptor beta (Homo sapiens) (Q92731 whole entry, looked up): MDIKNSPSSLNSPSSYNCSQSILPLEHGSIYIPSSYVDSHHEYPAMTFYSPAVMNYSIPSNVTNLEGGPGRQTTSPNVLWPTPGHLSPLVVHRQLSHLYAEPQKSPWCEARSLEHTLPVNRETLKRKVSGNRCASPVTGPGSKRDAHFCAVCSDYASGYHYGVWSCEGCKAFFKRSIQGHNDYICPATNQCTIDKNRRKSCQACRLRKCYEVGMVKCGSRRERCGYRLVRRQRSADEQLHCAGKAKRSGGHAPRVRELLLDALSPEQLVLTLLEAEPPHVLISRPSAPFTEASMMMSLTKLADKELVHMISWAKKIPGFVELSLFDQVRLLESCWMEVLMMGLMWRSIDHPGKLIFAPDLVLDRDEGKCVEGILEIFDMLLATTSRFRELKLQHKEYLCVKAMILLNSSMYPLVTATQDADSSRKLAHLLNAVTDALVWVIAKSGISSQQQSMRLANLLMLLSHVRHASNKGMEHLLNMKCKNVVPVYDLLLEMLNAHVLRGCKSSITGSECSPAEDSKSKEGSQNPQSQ
Sequence of Progesterone receptor (Homo sapiens) (P06401 whole entry, looked up): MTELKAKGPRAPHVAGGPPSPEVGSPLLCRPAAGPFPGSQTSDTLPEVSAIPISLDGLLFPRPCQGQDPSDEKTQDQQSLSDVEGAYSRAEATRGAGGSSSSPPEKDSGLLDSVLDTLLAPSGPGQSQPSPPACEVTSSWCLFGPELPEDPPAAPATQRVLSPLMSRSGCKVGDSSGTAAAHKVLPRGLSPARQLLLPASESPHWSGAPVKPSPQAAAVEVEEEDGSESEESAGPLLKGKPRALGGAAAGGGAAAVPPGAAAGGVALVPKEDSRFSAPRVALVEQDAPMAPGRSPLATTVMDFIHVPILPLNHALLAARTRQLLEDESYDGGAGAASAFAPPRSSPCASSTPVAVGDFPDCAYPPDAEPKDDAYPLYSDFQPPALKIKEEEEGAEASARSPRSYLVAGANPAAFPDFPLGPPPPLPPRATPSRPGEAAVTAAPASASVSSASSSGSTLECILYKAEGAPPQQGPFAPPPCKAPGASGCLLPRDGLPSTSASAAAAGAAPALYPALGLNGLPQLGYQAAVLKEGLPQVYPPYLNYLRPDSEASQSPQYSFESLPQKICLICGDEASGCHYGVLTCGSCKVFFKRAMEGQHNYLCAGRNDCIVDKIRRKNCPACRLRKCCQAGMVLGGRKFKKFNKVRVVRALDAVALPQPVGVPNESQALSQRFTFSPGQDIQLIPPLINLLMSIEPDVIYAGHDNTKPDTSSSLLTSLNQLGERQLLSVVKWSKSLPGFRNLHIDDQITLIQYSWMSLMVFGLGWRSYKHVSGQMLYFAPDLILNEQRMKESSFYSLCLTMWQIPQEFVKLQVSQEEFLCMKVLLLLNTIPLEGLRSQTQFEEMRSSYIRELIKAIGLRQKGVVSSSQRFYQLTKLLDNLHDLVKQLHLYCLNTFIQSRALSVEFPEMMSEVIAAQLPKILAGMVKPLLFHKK
Sequence of Thyrotropin receptor (Homo sapiens) (P16473 whole entry, looked up): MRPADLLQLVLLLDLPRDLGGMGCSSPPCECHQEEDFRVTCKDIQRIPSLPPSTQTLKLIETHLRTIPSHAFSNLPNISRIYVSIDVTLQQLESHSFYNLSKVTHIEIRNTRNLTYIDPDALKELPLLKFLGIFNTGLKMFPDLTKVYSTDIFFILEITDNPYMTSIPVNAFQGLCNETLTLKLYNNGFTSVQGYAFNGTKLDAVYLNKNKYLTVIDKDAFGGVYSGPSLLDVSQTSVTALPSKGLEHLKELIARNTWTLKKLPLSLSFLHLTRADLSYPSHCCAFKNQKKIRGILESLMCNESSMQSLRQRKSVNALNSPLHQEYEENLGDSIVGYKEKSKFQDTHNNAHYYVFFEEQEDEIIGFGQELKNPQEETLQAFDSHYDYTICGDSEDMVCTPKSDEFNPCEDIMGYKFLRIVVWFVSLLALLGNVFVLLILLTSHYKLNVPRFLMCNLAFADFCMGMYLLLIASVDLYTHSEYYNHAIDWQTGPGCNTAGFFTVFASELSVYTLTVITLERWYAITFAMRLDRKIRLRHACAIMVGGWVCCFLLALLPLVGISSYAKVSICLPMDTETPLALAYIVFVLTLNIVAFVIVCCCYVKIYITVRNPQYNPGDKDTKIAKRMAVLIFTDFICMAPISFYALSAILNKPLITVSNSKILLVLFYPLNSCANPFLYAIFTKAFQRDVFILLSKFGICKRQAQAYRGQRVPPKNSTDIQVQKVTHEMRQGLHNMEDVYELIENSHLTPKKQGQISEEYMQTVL
Sequence of Estrogen receptor (Homo sapiens) (P03372 whole entry, looked up): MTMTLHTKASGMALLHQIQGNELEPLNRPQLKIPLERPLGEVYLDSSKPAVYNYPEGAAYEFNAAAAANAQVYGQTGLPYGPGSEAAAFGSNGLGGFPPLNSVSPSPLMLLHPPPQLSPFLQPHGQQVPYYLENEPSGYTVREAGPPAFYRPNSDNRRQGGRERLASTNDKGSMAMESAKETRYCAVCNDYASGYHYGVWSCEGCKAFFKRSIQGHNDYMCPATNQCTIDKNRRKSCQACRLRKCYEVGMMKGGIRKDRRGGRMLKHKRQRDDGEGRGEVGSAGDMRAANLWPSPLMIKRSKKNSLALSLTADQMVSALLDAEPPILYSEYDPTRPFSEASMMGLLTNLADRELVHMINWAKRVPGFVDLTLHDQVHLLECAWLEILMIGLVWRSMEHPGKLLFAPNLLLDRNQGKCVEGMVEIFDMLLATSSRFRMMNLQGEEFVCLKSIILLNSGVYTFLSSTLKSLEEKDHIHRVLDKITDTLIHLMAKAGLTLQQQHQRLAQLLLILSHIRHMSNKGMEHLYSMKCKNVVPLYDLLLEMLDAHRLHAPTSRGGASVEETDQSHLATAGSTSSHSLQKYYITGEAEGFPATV
Sequence of Thyrotropin-releasing hormone receptor (Homo sapiens) (P34981 whole entry, looked up): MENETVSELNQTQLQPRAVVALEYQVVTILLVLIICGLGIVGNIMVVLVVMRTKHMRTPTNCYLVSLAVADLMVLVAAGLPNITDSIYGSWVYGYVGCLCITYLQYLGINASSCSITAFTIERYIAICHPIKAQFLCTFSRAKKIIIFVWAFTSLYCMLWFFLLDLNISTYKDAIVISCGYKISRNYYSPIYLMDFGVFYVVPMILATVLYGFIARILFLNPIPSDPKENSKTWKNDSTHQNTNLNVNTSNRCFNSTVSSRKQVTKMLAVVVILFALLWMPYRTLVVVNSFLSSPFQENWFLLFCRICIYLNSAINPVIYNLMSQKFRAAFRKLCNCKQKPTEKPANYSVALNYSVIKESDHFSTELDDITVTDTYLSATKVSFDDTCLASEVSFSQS
Sequence of Androgen receptor (Homo sapiens) (P10275 whole entry, looked up): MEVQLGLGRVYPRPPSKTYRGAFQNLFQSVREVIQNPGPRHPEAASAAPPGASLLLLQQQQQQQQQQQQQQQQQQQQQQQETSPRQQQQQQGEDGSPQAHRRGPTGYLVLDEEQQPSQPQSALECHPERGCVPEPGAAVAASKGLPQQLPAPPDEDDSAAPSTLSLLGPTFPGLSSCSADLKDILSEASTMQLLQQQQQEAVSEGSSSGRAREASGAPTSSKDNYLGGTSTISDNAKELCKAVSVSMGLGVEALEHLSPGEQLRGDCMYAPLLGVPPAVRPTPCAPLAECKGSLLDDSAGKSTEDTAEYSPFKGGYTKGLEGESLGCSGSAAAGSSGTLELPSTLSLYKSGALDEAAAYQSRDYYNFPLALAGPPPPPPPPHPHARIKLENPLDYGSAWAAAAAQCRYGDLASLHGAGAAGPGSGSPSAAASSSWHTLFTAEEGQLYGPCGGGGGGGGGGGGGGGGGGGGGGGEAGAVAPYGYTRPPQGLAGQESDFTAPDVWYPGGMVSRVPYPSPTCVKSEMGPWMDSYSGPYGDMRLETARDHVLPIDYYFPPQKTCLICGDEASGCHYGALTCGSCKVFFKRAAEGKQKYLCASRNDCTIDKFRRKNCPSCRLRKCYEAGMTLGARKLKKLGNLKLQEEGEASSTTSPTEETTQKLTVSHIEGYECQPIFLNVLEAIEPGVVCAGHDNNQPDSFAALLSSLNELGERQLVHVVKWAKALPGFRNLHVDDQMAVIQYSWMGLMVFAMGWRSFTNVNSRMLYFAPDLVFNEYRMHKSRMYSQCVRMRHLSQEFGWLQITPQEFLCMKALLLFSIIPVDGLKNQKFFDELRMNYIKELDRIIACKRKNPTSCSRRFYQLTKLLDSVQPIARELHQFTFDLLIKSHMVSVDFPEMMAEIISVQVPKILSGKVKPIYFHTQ

For the compound `CCOC(=O)C(C)OC(=O)c1cc(Oc2ccc(C(F)(F)F)cc2Cl)ccc1[N+](=O)[O-]` (stereo unspecified), the Potency entry in test [1], in test [2], in test [3], in test [4], in test [5] and in test [6] was “inactive” each time. Further, the Potency entry in [7], in test [10], in test [11], in test [13], in test [14] and in test [16] was “inactive” each time. The call in [8], in test [9] and in test [15] was inactive. Moreover, the Potency in test [12] is 30.5 µM (active).

As to `c1nc[nH]n1`, the Potency result in [1], in [2], in [3], in [17], in [4] and in [5] was “inactive” throughout. Further, the Potency entry in test [6], in test [7], in [10], in [11], in test [12] and in test [18] was “inactive” each time. Moreover, the Potency result in test [19], in test [13] and in [14] was “inactive” throughout. Further, the result in test [8], in test [9] and in test [15] was inactive.

For `C=CC(=O)OCCO`, the Potency entry in test [1], in test [3], in test [17], in test [4], in test [5] and in test [6] was “inactive” in each case. Also, the Potency entry in test [10], in test [11], in test [12], in test [18], in test [19] and in test [13] was “inactive” throughout. The Potency entry in test [14] and in [16] was “inactive” each time. In test [2], the Potency was 24.7 µM (active) and 27.3 µM (active). Also, the outcome in test [8], in [9] and in test [15] was inactive.

As for `N#CC(Br)Br`, the Potency entry in [1], in [2], in test [3], in test [17], in test [4] and in test [5] was “inactive” each time. The Potency entry in test [6], in test [7], in [10], in test [11], in test [12] and in [18] was “inactive” in each case. The Potency entry in test [19], in test [13], in [14] and in [16] was “inactive” each time. Also, the call in test [8], in test [9] and in [15] was inactive.

On to `CC(C)Oc1cc(-n2nc(C(C)(C)C)oc2=O)c(Cl)cc1Cl`, for which the Potency result in test [1], in [2], in test [3], in [4], in [5] and in test [20] was “inactive” each time. For the same compound, the Potency entry in test [7], in test [10], in test [18], in test [19], in [13] and in [14] was “inactive” throughout. Besides, the Potency result in test [16] was “inactive”. The outcome in test [8], in test [9] and in [15] was inactive. In addition, in test [12], the Potency was 24 µM (active) and 24.3 µM (active).

With `Nn1cnnc1`, the Potency result in test [1], in [2], in [3], in test [17], in test [4] and in [7] was “inactive” in each case. The Potency result in [10], in test [11], in [12], in [18], in [19] and in [13] was “inactive” in each case. The Potency result in test [14] and in [16] was “inactive” throughout. In addition, the compound was called inactive in test [8], in test [9] and in test [15].

Take `CC(C)N(C(=O)SCC(Cl)=C(Cl)Cl)C(C)C`: the Potency result in test [1], in [2], in test [3], in [4], in test [5] and in [6] was “inactive” in each case. The Potency entry in test [10], in test [12], in test [18], in test [19], in test [13] and in test [14] was “inactive” each time. Moreover, in test [16], the Potency entry is “inactive”. The call in test [8], in [9] and in test [15] was inactive.
